Source: PubChem BioAssay AID493131 (Broad Institute, 2011)
The campaign covered roughly 340,000 compounds. About 3,300 (0.97%) were called active.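 How the source made its calls: active means mean activation above about 17%, with every replicate also reaching it (limit read from the data, passing the limit was not always enough); inconclusive means only one of the two conditions met; inactive means the rest.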 For the sample, actives were picked, then their nearest neighbours and some compounds at random.

Each compound was assayed against Protein FosB (Mus musculus) (UniProt P13346) (assay: enhancers of mouse delta FosB DNA binding – biochemical, fluorescence polarization, TAMRA-CDK5 oligo, single point, primary screen (AID 493131;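 further: fluorescence polarization rise as delta FosB binds a TAMRA Cdk5 AP-1 oligo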)). Details: purified delta FosB, at 25 µM, stronger effect = higher value, percent of positive-control signal above neutral wells.
Chain of Protein FosB (Mus musculus) (P13346 whole entry, looked up): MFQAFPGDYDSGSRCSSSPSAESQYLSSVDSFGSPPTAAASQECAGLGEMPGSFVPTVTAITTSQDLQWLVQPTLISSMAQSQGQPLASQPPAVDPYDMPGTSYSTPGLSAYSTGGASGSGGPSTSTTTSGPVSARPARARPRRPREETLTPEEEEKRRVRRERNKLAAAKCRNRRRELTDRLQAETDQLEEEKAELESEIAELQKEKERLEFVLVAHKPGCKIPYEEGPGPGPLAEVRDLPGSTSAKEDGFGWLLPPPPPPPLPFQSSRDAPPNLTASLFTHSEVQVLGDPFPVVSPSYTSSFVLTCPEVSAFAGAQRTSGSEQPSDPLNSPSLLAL
For `CC1(C)Oc2ccc(C(=O)N3CCOCC3)cc2N(CC(=O)Nc2ccccc2)C1=O`, the activation was -4.29% (inactive).
In the case of `COc1ccc(CCNC(=O)c2nnc(CS(=O)(=O)c3ccccc3)o2)cc1OC`, the activation is reported as -8.02% (inactive).
For `Cc1c[n+]([O-])ccc1[N+](=O)[O-]`, the activation was 1.75% (inactive).
With `CCCCNC(=O)C(C)N(CCN(C)C)C(=O)CCCN1C(=O)NC(c2ccc(Cl)cc2)C(C(=O)OCc2ccccc2)=C1C` (stereo not given) the activation was -3.28% (inactive).
`O=C(COC(=O)c1cnccn1)Nc1cccc2ccccc12` was tested, and the activation was -2.31% (inactive).
`COc1ccc(Br)cc1C(=O)NC(=S)Nc1cc(-c2nc3ccccc3[nH]2)ccc1C` was tested, and the activation was 30.2% (active).
With `c1ccc(CN2CCC(N=C3NN=C(c4ccc5c(c4)OCCO5)CS3)CC2)cc1` the activation was 18.3% (active).
With `CCOC(=O)C1=C(O)/C(=C/c2cc(C)n(-c3ccccc3)c2C)N=C1C` the activation was -14.4% (inactive).
For `C=CCNC(=O)c1cc(-c2ccccc2O)on1`, the activation was -2.37% (inactive).
For `CC1(C)CC(=O)CC2(C1)NCC(c1ccccc1Cl)c1c2[nH]c2ccccc12` (stereo not given), the activation was -13.7% (inactive).
In the case of `CN(C)CCCN(C(=O)c1ccc(S(=O)(=O)N2CCCCCC2)cc1)c1nc2ccc(Br)cc2s1`, the activation is reported as 41% (active).
In the case of `Cc1cc(=O)[nH]c2nnnn12`, the activation is reported as -4.86% (inactive).
With `COc1cccc(/C=C2/SC(=S)N(CC(=O)NC3C=CS(=O)(=O)C3)C2=O)c1` (stereo not given) the activation was 35.9% (active).
For `N#Cc1ccccc1S(=O)(=O)N1CCN(C(=O)c2cc(-c3ccccc3)nn2-c2ccccc2)CC1`, the activation was 1.25% (inactive).
For `Cc1ccc(NC(=O)CN2CCc3ccccc3C2)cc1C`, the activation was -4.61% (inactive).
With `CN(C)NC(=O)C(NC(=O)c1ccc(N)cc1)C12CC3CC(CC(C3)C1)C2` (stereo not given) the activation was -3.81% (inactive).
`O=C(CSc1nnc(Cn2cnc3ccccc32)o1)c1ccccc1` was tested, and the activation was -10.9% (inactive).
In the case of `CCOc1ccc(N(C)S(=O)(=O)c2cnc[nH]2)cc1`, the activation is reported as -0.199% (inactive).
For `O=C1/C(=C/c2ccc3c(c2)OCO3)Oc2cc(OCC(=O)N3CC(O)C[C@H]3C(=O)O)ccc21` (stereo not given in full), the activation was -7.81% (inactive).
For `CCCCn1c(N)c(N(CC(C)C)C(=O)c2ccc(-n3c(C)ccc3C)cc2)c(=O)[nH]c1=O`, the activation was 8.61% (inactive).
`CC(C)Cn1c(N)c(C(=O)COC(=O)CN2C(=O)C3CC=CCC3C2=O)c(=O)n(C)c1=O` (stereo not given) was tested, and the activation was -11.5% (inactive).
For `Cc1cccc(Nc2nc(NCCO)nc(N3CCCC3)n2)c1`, the activation was 2.75% (inactive).
In the case of `Oc1ccc(C2Nc3cccc4cccc(c34)N2)cc1`, the activation is reported as 58.9% (active).
With `CCOc1ccc2nc(N(CCN(C)C)C(=O)c3ccc4ccccc4c3)sc2c1` the activation was 18.5% (active).
For `O=C(Cc1cccs1)N/N=C/c1ccc(OCc2ccccc2)cc1`, the activation was -8.99% (inactive).
In the case of `Cc1ccc(S(=O)(=O)NCC(=O)Nc2ccc3c(c2)OCCO3)cc1`, the activation is reported as -0.347% (inactive).
For `COc1ccc(/C=C/C(=O)OCC(=O)N2CCN(S(=O)(=O)c3ccc(C)cc3C)CC2)cc1OC`, the activation was 19.8% (active).
`O=C(CCCn1c(=O)[nH]c2cc(Cl)ccc2c1=O)NCCN1CCN(c2ccccc2)CC1` was tested, and the activation was -5.22% (inactive).
In the case of `Cc1cc(C)c2nc3nc(C)cc(C)c3c(N)c2c1`, the activation is reported as 25.9% (active).
For `COc1ccc(CCN(Cc2cc3cccc(C)c3[nH]c2=O)C(=O)N2CCCC2)cc1OC`, the activation was -15.7% (inactive).
With `COc1ccc(CC(=O)Nc2ccc(C(=O)NC(C)(C)C)cc2)cc1` the activation was 35.1% (active).
With `COC(=O)c1ccc(C23CC4(C2)[C@H](CN(Cc2cccnc2)[C@@H]4c2ccccc2)C3c2ccc(Cl)nc2)cc1` (stereo not given in full) the activation was 23.5% (active).
`CS(=O)(=O)N1CCN=C1SCc1ccc(F)cc1` was tested, and the activation was 1.39% (inactive).
`COc1cccc(-c2cc3nc4c(c(N5CCC6(CC5)OCCO6)n3n2)CCCC4)c1` was tested, and the activation was -1.84% (inactive).
With `COc1cc(C2C(C(=O)Nc3ccccc3OC)=C(C)Nc3ncnn32)ccc1O` (stereo not given) the activation was -9.43% (inactive).
With `COc1ccc(-c2cc3nc(C)c(CCC(=O)NC(C)CCc4ccco4)c(C)n3n2)c(OC)c1` (stereo not given) the activation was -2.13% (inactive).
`Nc1ccc(C(=O)OCC(=O)NC2CCCc3ccccc32)cc1[N+](=O)[O-]` (stereo not given) was tested, and the activation was 35.5% (active).
With `CCN1/C(=C\c2ccc3ccccc3[n+]2CC)Sc2cc(C)ccc21` the activation was 54.5% (active).
For `CN(C)CCN(C(=O)C1=COCCO1)c1nc2ccc(Cl)cc2s1`, the activation was -10.2% (inactive).
In the case of `COc1ccccc1NC(=O)Nc1nnc(Cc2ccc(F)cc2)s1`, the activation is reported as -2.06% (inactive).
For `O=C(CN1C(=O)S/C(=C\c2ccccc2F)C1=O)NCCCn1ccnc1`, the activation was -4.31% (inactive).
For `CC1COc2ccccc2N1C(=O)c1cccnc1Cl` (stereo not given), the activation was -2.06% (inactive).
In the case of `Cc1ccccc1Nc1nc(N)nc(COC(=O)CCC(=O)c2ccc(F)cc2)n1`, the activation is reported as -1.04% (inactive).
`COc1cccc(CNC(=O)c2cccnc2Sc2ccc(Cl)cc2)c1` was tested, and the activation was -12% (inactive).
`CCOc1ccc(NC(=O)c2ccc(CSc3nnnn3C)cc2)cc1` was tested, and the activation was -3.33% (inactive).
For `Cc1cc(Nc2cc(N3CCN(C)CC3)nc(Sc3ccc(NC(=O)C4CC4)cc3)n2)n[nH]1`, the activation was 3.28% (inactive).
`CCOC(=O)c1ccc(NC(=O)C2CC(=O)Nc3nc4ccccc4n32)cc1` (stereo not given) was tested, and the activation was 7.67% (inactive).
`O=C1c2ccncc2C(=O)N1C1CCCCC1` was tested, and the activation was -3.57% (inactive).
With `COc1ccc(C2C(C(=O)Nc3ccccc3OC)=C(C)Nc3nnnn32)c(OC)c1` (stereo not given) the activation was -2.93% (inactive).
`Cc1cccc(C)c1NC(=O)C1(C)c2cccc[n+]2CC(=O)N1Cc1cccs1` (stereo not given) was tested, and the activation was -6.06% (inactive).
`CN(C)CC(O)COc1ccc(C(C)(C)c2ccc(OCC(O)CN(C)C)cc2)cc1` (stereo not given) was tested, and the activation was 20% (active).
With `CCOc1ccc2[nH]c(C(=O)N/N=C/c3cccc(OC)c3OC)cc2c1` the activation was -5.75% (inactive).
In the case of `COc1ccc(S(=O)(=O)N(CC(=O)N/N=C/c2ccc(C(=O)O)cc2)Cc2ccccc2)cc1OC`, the activation is reported as -11.9% (inactive).
For `COc1ccc2[nH]c(C(=O)N/N=C/c3cc(OC)c(OC)c(OC)c3)cc2c1`, the activation was -21.6% (inactive).
For `Cc1ccc(S(=O)(=O)N2CCN(C(=O)COC(=O)/C=C/c3cccc(Cl)c3)CC2)c(C)c1`, the activation was -10.6% (inactive).
For `CCN(C(=O)COC(=O)c1ccc(COc2ccc3c(C)cc(=O)oc3c2)cc1)C1CCS(=O)(=O)C1` (stereo not given), the activation was 2.03% (inactive).
With `O=C(Nc1ccc(Br)cn1)C1CCN(S(=O)(=O)c2cccs2)CC1` the activation was 0.962% (inactive).
In the case of `O=C(Nc1ccc(S(=O)(=O)Nc2ccccn2)cc1)c1ccccc1`, the activation is reported as -2.22% (inactive).
`O=C(NN=Cc1ccccc1)c1ccccc1` was tested, and the activation was -3.35% (inactive).
In the case of `COc1cccc(CNC(=O)c2nnn(CC(=O)Nc3cc(C)ccc3C)c2N)c1`, the activation is reported as 52.8% (active).
With `Cc1cc(OCC(=O)N(C)c2c(N)n(Cc3ccccc3)c(=O)[nH]c2=O)c(C(C)C)cc1Cl` the activation was 30.7% (active).
In the case of `O=C1CC(c2ccccc2)C(=O)N1c1cccc(O)c1` (stereo not given), the activation is reported as 0.8% (inactive).
For `COc1ccc(CNC(=O)c2ccc3oc(C(C)C)nc3c2)cc1`, the activation was -6.34% (inactive).
For `O=C(Nc1cc(-c2nc3ncccc3o2)ccc1Cl)c1ccco1`, the activation was -46.8% (inactive).
In the case of `O=C(NCc1ccccc1)C1CCCN(S(=O)(=O)c2cccs2)C1` (stereo not given), the activation is reported as -3.74% (inactive).
With `Cc1sc2ncnc(N3CCC(C(=O)NNC(=O)c4ccc(F)cc4)CC3)c2c1C` the activation was -4.25% (inactive).
In the case of `Cc1ccc(-n2c(SCC(=O)Nc3ccc4c(c3)OCO4)nnc2-c2ccccn2)cc1`, the activation is reported as -2.46% (inactive).
In the case of `O=C(COc1ccccc1)Nc1nonc1NC(=O)COc1ccccc1`, the activation is reported as 1.39% (inactive).
With `Cn1c(=O)n(C)c2cc(/C=N/NC(=O)c3cccc(Br)c3)ccc21` the activation was 10.7% (inactive).
For `Cc1ccc(NC(=O)COC(=O)CCc2nc3ccccc3n2-c2ccccc2)c(C)c1`, the activation was -3.49% (inactive).
With `Nc1nc(COC(=O)CCC(=O)c2ccc(Cl)cc2)nc(Nc2ccccc2)n1` the activation was 21.6% (active).
For `Cc1nc(-c2ccc(Cl)cc2)sc1C1(C)CC(c2ccc(Br)cc2)=NO1` (stereo not given), the activation was -6.82% (inactive).
`CC1(C)CC(=O)c2c(n(S(=O)(=O)c3ccccc3)c3ccc(NS(=O)(=O)c4ccccc4)cc23)C1` was tested, and the activation was -1.95% (inactive).
With `COC(=O)c1cc(NC(=O)CN2CCN(C(C)=O)CC2)cc(C(=O)OC)c1` the activation was 2.81% (inactive).
In the case of `O=C(COc1coc(CN2CCN(c3ccccc3)CC2)cc1=O)Nc1ccccc1F`, the activation is reported as -11.2% (inactive).
With `COc1ccc(C(=O)n2nc(-c3ccc(C)cc3)nc2N)cc1OC` the activation was 8.05% (inactive).
With `CN(C)CCN(C(=O)CN1C(=O)c2ccccc2C1=O)c1nc2cc3c(cc2s1)OCCO3` the activation was 38% (active).
In the case of `COc1ccccc1CNC(=O)c1cc(=O)c2ccccc2o1`, the activation is reported as -8.74% (inactive).
With `O=C(Cn1cc(-c2nnnn2-c2ccc(Cl)cc2)c(=O)c2ccccc21)c1ccccc1` the activation was 114% (active).
In the case of `Cc1ccc(C(=O)NNC(=O)c2ccc3c(c2)OCCO3)cc1`, the activation is reported as -13% (inactive).
With `COc1ccc(CCNC(=O)C2CCCN2C(=O)Nc2ccccc2)cc1OC` (stereo not given) the activation was 1.24% (inactive).
For `Cc1oc(CC(C)C)c(CN2CCCC2)c1C(=O)O`, the activation was 4.27% (inactive).
With `CC(=O)Nc1sc2c(c1C(c1cccc(F)c1)N1CCN(CCO)CC1)CCCC2` (stereo not given) the activation was -12.2% (inactive).
For `O=C(NCc1cccnc1)C(=O)Nc1nc(-c2ccccc2)cs1`, the activation was -5.18% (inactive).
For `Fc1ccccc1N=C1Nc2cccc3cccc1c23`, the activation was 3.8% (inactive).
In the case of `c1ccc2c(CCN3CCNC[C@H]3Cc3cccc4ccccc34)cccc2c1`, the activation is reported as 12.1% (inactive).
`O=C(Nc1c[nH]c(=O)[nH]c1=O)OCc1ccccc1` was tested, and the activation was 1.77% (inactive).
For `CC(=O)c1cccc(-c2ccc(CN3C(CC(C)C)C(=O)N(Cc4cn(CC5CCCCC5)nn4)CCS3(=O)=O)cc2)c1` (stereo not given), the activation was -19.5% (inactive).
With `COc1cc(CNCc2ccc(OC)c3ccccc23)cc(OC)c1OC` the activation was -10.2% (inactive).
`O=C(Nc1ccccc1)C1CC(=O)n2c(nc3ccccc32)N1` (stereo not given) was tested, and the activation was 12% (inactive).
